PBM binding z-score data for 40 sequences are collected here from the supplement of paper PMC6555819.

The test deals with RARb:RXRa (NR concentration 270 nM, RXRa partner concentration 90 nM). The experiment in a line: PBM binding z-score (relative to random genomic background probes); higher = stronger binding; sequences stand for … in GC…GCGATTGACAGCGTAGAATGAAGG
The procedure, abridged: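 Custom Agilent 4×180K protein-binding microarrays carried double-stranded probes. Their 34-nt variable regions held direct-repeat seeds, single-nucleotide variants, half-site ablations and random human genomic background sequences. Arrays were incubated 1 h with ligand-free nuclear receptor dimers in PBS pH 7.4, 2% milk, 0.02% Triton X-100, 1 mM DTT, 0.2 mg/mL BSA and 0.4 mg/ml salmon testes DNA. Antibodies against each partner (one per run) detected binding, and scanned fluorescence was regression-normalized. Binding z-scores use random background probes as reference.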
ATCTCTAGGTAAAGATAGTTCGGTGAATGCAAAT showed a PBM binding z-score of 0.0855.
The same measure for TCTAGCAGTCCAGAGGGTCACTCAAGAGGTACGG: 2.07.
Sequence CCTAGCAGGCCAATCTGGGACACTCAAGGCTTGA came in with a PBM binding z-score of 0.0896.
The same measure for TCTGACAGGTGAAGGTAACTCAGGTACGCAGTCG: 1.28; for TATACAGGCTCAAAGGCCAGAGTACGAATGTCGA: 0.95.
The same measure for GGAACGAGGGCATTCGAGTTAATAGCATGGCGAT: 1.8.
The same measure for CCTACTGGGCCAATGGTCATTGATTCCAATGCTC: 0.311; for GCTGCTAGGTCAACTGATGGTCGGCTAAAGCTCG: 4.45.
As to ACTCGGAGGACCAAGGTCAGAGCTACGCCAGTGA, the PBM binding z-score is 2.86.
The same measure for GGAACGAAGGCAAAGTTGATAGCATCTGTCGACG: -0.337.
The same measure for GGAACGAGGGCATGCGAGTTGATAGCATGGCGAT: 1.91; for TCTTGTAGATCACGCAGGTTAAGAAAGCCTGAGT: 0.386; for TCTTGTAGAACAAGCAGGTTAAGAAAGCCTGAGT: 0.0626.
The same measure for AATACCGGGTCATCGTAGGCCAGAGTACGCACAG: 3.67; for CCTAGCAGGCCAATCTGAGTCACTCAAGGCTTGA: -0.0528.
AGTCAAAGTTCATCTAGGTAAGGTAAGATATGCT: the PBM binding z-score came out at 4.91.
The same measure for AGAACAAGGGCAATGAGTTGATAGCACGGGTGGC: 2.2.
The same measure for CAAACTAGGGCACAGAGGTCAAAGTCCGTGCGTA: 4.41.
The same measure for ATCGAAAGGTCGACGGGGTGAGTATACACCGTTT: 3.98; for TAGCCGAGGTCATGGGCCAGTATACCACGCGAAC: 5.01.
As to TCTAGTTGGTCACGGAGGTAACACACGACGGGTA, the PBM binding z-score turned out to be 1.8.
The same measure for CCTACTGGGCCAGGGTCATTGATCAGTCAAAGCA: 2.51.
The same measure for TCTGCTAGGTCAACGATGGACAGCTAATCTGCTA: 3.97.
The same measure for TCATATAGGTAAAGGTTAAAGTCGAACGATATGA: 2.67; for ACTAGTAGGCCAAGTTTGGGTCACTCAAACAAAG: 2.11; for TCTTGTAGAACAGCAGGTTAAGAAAGCTGGCCAA: 0.0879.
The sequence CCTATTAGTTGACCATAAGGGCTACCGAAGCTCG had a PBM binding z-score of 0.623.
The same measure for GCAGACAGGTGAAACGCGGGTAACTCAGGGTGGC: 0.691; for CCTAGTTGGTCAGGAGGTCAAACACCGGATATGA: 3.76; for TCGAGTAGGTTACAAATGGGGCATTCAGCTTTCT: 0.54.
With GCTGCTAGGTCAGGTAGGTCAGCTAACGGGTACG, the PBM binding z-score stood at 3.87.
The same measure for CCTAGTTGGTGAAGGTCACACACGCTATAGGTAC: 3.74; for CTACCAAGGTGAACAAGGCCGTTGATTACTATTC: 1.59.
The same measure for TATACAGGGTCAAAGGCCAGAGTCCGAATGTCGA: 4.31; for CGTCCAAGGTCAAAGGTCAGTGTAGAGATGACGG: 5.94.
The same measure for GTACGAAGGTGAATAGGTCGTTGATGAGTAGGCG: 2.01; for CCTTACGGGTCAAGGTTATAGTACGGGTGGTACG: 4.18.
With ACAATGAGGTTATTAAGATCAGGGAATTGCGGTC, the PBM binding z-score was found to be 1.74.
The same measure for TCGAGTAGGTTACCAATGGGGCACTCAGCTTTCT: 0.948.
For CCTACTGGGCCATTCAGAGGTCCTTGATCATATG, the PBM binding z-score stood at 0.0641.
